# Results: PubChem BioAssay (EPA / NIEHS)
# Several values for one entry are separate records, joined by “and”; a condition that tells them apart may be missing. Equal entries are not always repeated. Inconclusive results are not listed. Activity calls are given as the source filed them. How the source made its calls, unless noted: active means hit-call score of the fitted dose curve at least 0.9, where 1 is the maximum; inactive means score below 0.9.
# Columns and labels:
# [1] = read-out: TIMP1, TIMP1 (gene 7076); assay: LTEA_HepaRG_TIMP1: Life Technologies and Expression Analysis (LTEA) Assay for TIMP1 using HepaRG (AID 2283534); conditions: mRNA level, 48 h; actives raise or lower the signal;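 on outcome: TaqMan qRT-PCR signal normalized to ACTB GAPDH and POLR2A housekeeping genes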
# Method in brief: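 Differentiated HepaRG cells exposed 48 h in serum-free induction medium, duplicates, eight half-log concentrations from 100 uM in 0.5% DMSO. TIMP1 mRNA by qRT-PCR normalized to ACTB, GAPDH, POLR2A; bidirectional fitting against DMSO.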
# [2] = read-out: Tumor necrosis factor receptor 1 (TNFRSF1A), TNFRSF1A (gene 7132); assay: LTEA_HepaRG_TNFRSF1A: Life Technologies and Expression Analysis (LTEA) Assay for Tumor necrosis factor receptor 1 (TNFRSF1A) using HepaRG (AID 2283535); conditions: mRNA level, 48 h; actives raise or lower the signal
# Method in brief: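 Differentiated HepaRG cells in serum-free induction medium, exposed 48 h in duplicate to 8 half-log concentrations up to 100 uM in 0.5% DMSO. TNFRSF1A mRNA by Fluidigm TaqMan qRT-PCR, normalized to ACTB, GAPDH, POLR2A; bidirectional fit.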
# [3] = read-out: Thyroid Hormone Responsive (THRSP), THRSP (gene 7069); assay: LTEA_HepaRG_THRSP: Life Technologies and Expression Analysis (LTEA) Assay for Thyroid Hormone Responsive (THRSP) using HepaRG (AID 2283536); conditions: mRNA level, 48 h; actives raise or lower the signal
# Method in brief: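 Differentiated human HepaRG cells were exposed in duplicate for 48 h in serum-free induction medium to eight concentrations (top 100 uM, half-log steps, 0.5% DMSO). Expression was quantified by TaqMan qRT-PCR, normalized to ACTB, GAPDH and POLR2A, with bidirectional fitting against DMSO.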
# [4] = read-out: UDP glucuronosyltransferase (UGT1A1), UGT1A1 (gene 54658); assay: LTEA_HepaRG_UGT1A1: Life Technologies and Expression Analysis (LTEA) Assay for UDP glucuronosyltransferase (UGT1A1) using HepaRG (AID 2283538); conditions: mRNA level, 48 h; actives raise or lower the signal
# Method in brief: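 Differentiated human HepaRG cells in serum-free induction medium were exposed in duplicate for 48 h to eight half-log concentrations up to 100 uM in 0.5% DMSO. UGT1A1 mRNA was quantified by TaqMan qRT-PCR, normalized to ACTB, GAPDH and POLR2A, and fitted bidirectionally against DMSO.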
# [5] = read-out: UDP glucuronosyltransferase (UGT1A6), UGT1A6 (gene 54578); assay: LTEA_HepaRG_UGT1A6: Life Technologies and Expression Analysis (LTEA) Assay for UDP glucuronosyltransferase (UGT1A6) using HepaRG (AID 2283539); conditions: mRNA level, 48 h; actives raise or lower the signal
# Method in brief: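 Differentiated HepaRG cells, ~100,000/well, were exposed for 48 h in serum-free induction medium with 0.5% DMSO to 8-point half-log series topping at 100 uM, in duplicate. mRNA measured by Fluidigm TaqMan qRT-PCR, normalized to ACTB, GAPDH and POLR2A.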
# [6] = LTEA_HepaRG_LDH_cytotoxicity: Cytotoxicity Assessment in the Life Technologies and Expression Analysis (LTEA) Assay (AID 2283563; active means hit-call score of the fitted dose curve at least 0.9, where 1 is the maximum;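 on AC50: LDH activity released into spent culture medium as a marker of cell death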)
# Method in brief: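 Differentiated HepaRG cells in serum-free induction medium, exposed 48 h in duplicate to 8 half-log concentrations up to 100 uM in 0.5% DMSO. Cytotoxicity from LDH measured in spent medium, fit relative to DMSO.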
# [7] = read-out: Cellular tumor antigen p53 (Homo sapiens) (UniProt P04637); assay: LTEA_HepaRG_TP53: Life Technologies and Expression Analysis (LTEA) Assay for Tumor Protein P53 (TP53) using HepaRG (AID 2283537); conditions: mRNA level, 48 h; actives raise or lower the signal
# Method in brief: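 TP53 transcript measured by qRT-PCR, normalized to three housekeeping genes, after 48 h treatment of human HepaRG cultures with chemicals from 100 uM downward in half-log steps (0.5% DMSO vehicle, serum-free induction medium). Up- or down-regulation fitted against DMSO.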
# [8] = read-out: X-box binding protein 1 (XBP1), XBP1 (gene 7494); assay: LTEA_HepaRG_XBP1: Life Technologies and Expression Analysis (LTEA) Assay for X-box binding protein 1 (XBP1) using HepaRG (AID 2283540); conditions: mRNA level, 48 h; actives raise or lower the signal
# Method in brief: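 Differentiated human HepaRG cells in serum-free induction medium exposed 48 h in duplicate to eight half-log concentrations up to 100 uM in 0.5% DMSO. XBP1 mRNA measured by Fluidigm TaqMan qRT-PCR, normalized to ACTB, GAPDH, POLR2A; bidirectional fitting against DMSO.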
# [9] = TOX21_p53_BLA_p2_viability: Viability Assessment in the Tox21 HCT-116 p53 Agonism Beta-lactamase Assay, Phase 2 (AID 2283591; active means hit-call score of the fitted dose curve at least 0.9, where 1 is the maximum;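 further: compound exposure lasted 16 h at 37 °C; actives lower the ATP signal meaning cytotoxicity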)
# Method in brief: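 HCT-116 p53-bla cells (4000/well) rested 5 h at 37C, then received compounds in DMSO (217-fold dilution) for 16 h at 37C, 5% CO2. After the CCF4 read, CellTiter-Glo was added; ATP luminescence was read after 30 min at room temperature.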
# [10] = ATG_XTT_Cytotoxicity: Cytotoxicity Assessment in the Attagene TRANS-FACTORIAL HepG2 Assay (AID 2283584; active means hit-call score of the fitted dose curve at least 0.9, where 1 is the maximum;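 on AC50: XTT signal for cell number as viability in transfected HepG2 cells; cells exposed to compound for 24 h before reading; active means loss of viability signal versus DMSO baseline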)
# Method in brief: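 HepG2 cells transiently transfected with GAL4-UAS multiple reporter units, dosed 24 h; cytotoxicity read by XTT as loss of signal versus DMSO baseline.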
# Sequence of Cellular tumor antigen p53 (Homo sapiens) (P04637 whole entry, looked up): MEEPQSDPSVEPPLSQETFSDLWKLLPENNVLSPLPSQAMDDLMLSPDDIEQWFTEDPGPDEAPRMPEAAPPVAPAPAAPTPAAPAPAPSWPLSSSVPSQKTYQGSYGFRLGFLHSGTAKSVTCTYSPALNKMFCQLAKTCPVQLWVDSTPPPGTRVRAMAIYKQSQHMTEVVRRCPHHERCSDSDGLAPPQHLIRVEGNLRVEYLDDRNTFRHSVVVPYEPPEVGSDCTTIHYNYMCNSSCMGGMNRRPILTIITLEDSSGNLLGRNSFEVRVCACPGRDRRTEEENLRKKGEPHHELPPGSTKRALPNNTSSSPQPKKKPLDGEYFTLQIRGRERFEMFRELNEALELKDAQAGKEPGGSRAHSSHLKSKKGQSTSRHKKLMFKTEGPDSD
compound,measurement,setting,value
COP(=O)(OC)OC(Br)C(Cl)(Cl)Br (centres undefined),outcome,[1],inactive
same,outcome,[2],inactive
same,outcome,[3],inactive
same,outcome,[4],inactive
same,outcome,[5],inactive
same,outcome,[6],inactive
FC(F)C(F)(F)OCC(Cn1cncn1)c1ccc(Cl)cc1Cl (centres undefined),outcome,[1],inactive
same,AC50,[2],49.8 µM (active)
same,AC50,[3],3.87 µM (active)
same,AC50,[7],31.5 µM (active)
same,AC50,[4],38.1 µM (active)
same,AC50,[5],76.8 µM (active)
same,AC50,[8],86.9 µM (active)
same,AC50,[6],75.2 µM (active)
same,outcome,[9],inactive
CN(C)NC(=O)CCC(=O)O,outcome,[1],inactive
same,outcome,[2],inactive
same,outcome,[3],inactive
same,outcome,[7],inactive
same,outcome,[4],inactive
same,outcome,[5],inactive
same,outcome,[8],inactive
same,outcome,[6],inactive
same,outcome,[9],inactive
Nc1c(Cl)cc([N+](=O)[O-])cc1Cl,AC50,[1],74 µM (active)
same,AC50,[2],74.1 µM (active)
same,AC50,[3],42.3 µM (active)
same,AC50,[4],11.4 µM (active)
same,AC50,[5],78.1 µM (active)
same,outcome,[8],inactive
same,outcome,[6],inactive
same,outcome,[10],inactive
CCOP(=O)(SC(C)CC)N1CCSC1=O (centres undefined),outcome,[1],inactive
same,outcome,[2],inactive
same,outcome,[3],inactive
same,outcome,[4],inactive
same,outcome,[5],inactive
same,outcome,[8],inactive
same,outcome,[6],inactive
CSC1=N[C@@](C)(c2ccccc2)C(=O)N1Nc1ccccc1,outcome,[1],inactive
same,outcome,[2],inactive
same,AC50,[3],71.4 µM (active)
same,AC50,[7],28.4 µM (active)
same,AC50,[4],32.1 µM (active)
same,AC50,[5],33.2 µM (active)
same,outcome,[8],inactive
same,AC50,[6],32.4 µM (active)
same,outcome,[9],inactive
O=[N+]([O-])c1cc(C(F)(F)F)c(Cl)c([N+](=O)[O-])c1Nc1ncc(C(F)(F)F)cc1Cl,outcome,[1],inactive
same,outcome,[2],inactive
same,AC50,[3],23.9 µM (active)
same,AC50,[4],79.5 µM (active)
same,AC50,[5],73.6 µM (active)
same,outcome,[8],inactive
same,AC50,[6],48.4 µM (active)
same,AC50,[10],38.8 µM (active)
Cc1cc(C2CC2)nc(Nc2ccccc2)n1,outcome,[1],inactive
same,outcome,[2],inactive
same,AC50,[3],50 µM (active)
same,outcome,[7],inactive
same,AC50,[4],50 µM (active)
same,outcome,[5],inactive
same,outcome,[8],inactive
same,AC50,[6],73.7 µM (active)
same,AC50,[9],62.2 µM (active)
N#CSCSC#N,outcome,[1],inactive
same,outcome,[2],inactive
same,AC50,[3],50 µM (active)
same,outcome,[7],inactive
same,outcome,[4],inactive
same,outcome,[5],inactive
same,outcome,[8],inactive
same,AC50,[6],75.7 µM (active)
same,AC50,[9],54.8 µM (active) and 70.4 µM (active)
CC(=NC#N)N(C)Cc1ccc(Cl)nc1,outcome,[1],inactive
same,outcome,[2],inactive
same,outcome,[3],inactive
same,outcome,[7],inactive
same,AC50,[4],50 µM (active)
same,outcome,[5],inactive
same,outcome,[8],inactive
same,outcome,[6],inactive
same,outcome,[9],inactive
CCNc1nc(Cl)nc(NC(C)(C)C#N)n1,outcome,[1],inactive
same,outcome,[2],inactive
same,outcome,[3],inactive
same,outcome,[7],inactive
same,AC50,[4],3.53 µM (active)
same,outcome,[5],inactive
same,outcome,[8],inactive
same,outcome,[6],inactive
same,outcome,[9],inactive
CCCSP(=O)(OCC)Oc1ccc(Br)cc1Cl (centres undefined),outcome,[1],inactive
same,outcome,[2],inactive
same,outcome,[3],inactive
same,outcome,[7],inactive
same,AC50,[4],15.1 µM (active)
same,outcome,[5],inactive
same,outcome,[8],inactive
same,outcome,[6],inactive
same,outcome,[9],inactive
CCCSP(=O)(OCC)SCCC,outcome,[1],inactive
same,outcome,[2],inactive
same,outcome,[3],inactive
same,AC50,[4],22.8 µM (active)
same,outcome,[5],inactive
same,outcome,[8],inactive
same,outcome,[6],inactive
CC1(C(=O)Nc2ccc(O)c(Cl)c2Cl)CCCCC1,outcome,[1],inactive
same,outcome,[3],inactive
same,outcome,[7],inactive
same,outcome,[4],inactive
same,outcome,[5],inactive
same,outcome,[8],inactive
same,outcome,[6],inactive
same,outcome,[9],inactive
CNC(=O)ON=C(SC)C(=O)N(C)C,outcome,[1],inactive
same,outcome,[2],inactive
same,outcome,[3],inactive
same,outcome,[7],inactive
same,outcome,[4],inactive
same,outcome,[5],inactive
same,outcome,[8],inactive
same,outcome,[6],inactive
same,outcome,[9],inactive
CCOP(=S)(OCC)SCCSCC,outcome,[1],inactive
same,outcome,[2],inactive
same,outcome,[3],inactive
same,outcome,[7],inactive
same,outcome,[4],inactive
same,outcome,[5],inactive
same,outcome,[8],inactive
same,outcome,[9],inactive
CCc1cnc(C2=NC(C)(C(C)C)C(=O)N2)c(C(=O)O)c1 (centres undefined),outcome,[1],inactive
same,outcome,[2],inactive
same,outcome,[3],inactive
same,outcome,[4],inactive
same,outcome,[5],inactive
same,outcome,[8],inactive
same,outcome,[6],inactive
CCOP(=S)(OCC)Oc1cc(C)nc(C(C)C)n1,outcome,[1],inactive
same,outcome,[2],inactive
same,AC50,[3],73.3 µM (active)
same,outcome,[7],inactive
same,AC50,[4],10.5 µM (active)
same,outcome,[5],inactive
same,outcome,[8],inactive
same,outcome,[6],inactive
same,outcome,[9],inactive
